From PubChem BioAssay AID2314 (National Center for Advancing Translational Sciences (NCATS), 2010) come the findings set out here.

In all, about 300,000 compounds went through this assay and about 37,000 (12%) were called active. This is one part of a sample in which actives are shown more often than they occur. A number with no mark means an inactive call. Rule as the data show it: active = max response mostly above about 13% (no sharp cut-off); inactive = mostly below about 14%.

The assay in a line: Cycloheximide Counterscreen for Small Molecule Inhibitors of Shiga Toxin. Also: read at 38.3 µM for the half of the compounds with a filed dose; 0% is about no effect. As to conditions: cell reporter, cycloheximide protein synthesis inhibition counterscreen; stronger effect = higher value. Background: Counterscreens check selectivity or assay interference.
Turning to `Cn1cc(S(=O)(=O)Nc2ccc(Cl)cc2Cl)c(=O)n(C)c1=O`, the max response is -2.38%.

`O=C(O)CC(Cc1ccccc1)C(=O)Nc1ccc([N+](=O)[O-])cc1` (configuration not stated): the max response was 11.6%.

As to `CCC(C)[C@H]1COCCS(=O)(=O)N1Cc1ccc(C)cc1` (some centres not stated), the max response is 1.06%.

Turning to `COC(=O)Cc1ccc(N(Cc2ccccc2F)S(=O)(=O)c2ccc(Br)cc2)cc1`, the max response was -4.43%.

Take `CCC(=O)N1CCCc2ccccc21`: the max response was -1.65%.

As to `O=C(NCCN1CCOC1=O)C1CCC(=O)N(CCc2ccc(Cl)cc2)C1` (configuration not stated), the max response is -3.62%.

For the molecule `COc1ccc(C2CC(=O)NC(=O)C2)cc1`, the max response is 5.71%.

For `O=C(COC(=O)c1ccc(NS(=O)(=O)c2cccs2)cc1O)Nc1ccc(F)cc1`, the max response is 0.935%.

Consider `COC(=O)c1ccc(/C=N\n2c(C)nnc2C)cc1`, for which the max response is -2.39%.

With `COc1ccccc1CNC(=O)C1CCN(S(=O)(=O)c2ccc3c(c2)CC(C)N3C(=O)C2CC2)CC1` (configuration not stated), the max response was 1.43%.

Consider `COc1ccc(C)cc1Nc1nc(C)nc2c1oc1ccccc12`, for which the max response is -2.13%.

In the case of `Cc1ccc(-c2nc(CSCC(=O)NC3CCN(Cc4ccccc4)CC3)c(C)o2)cc1`, the max response is -6.12%.

For `CCc1ccc(NC(=O)Nc2ccncc2)cc1`, the max response was 28.8% (active).

Regarding `COc1ccc(N=C(C)c2sc3ccccc3c2O)cc1`, the max response is 43.2% (active).

Take `C=CCNC(=O)c1cc(-c2ccccc2O)on1`: the max response is 59.8% (active).

`Clc1ncn(CCOc2ccccc2)c1Cl`: the max response is -2.48%.

`CS(=O)(=O)N(CC(=O)N1CCCCCC1)c1cccc(Cl)c1Cl`: the max response is -2.66%.

As to `Clc1cccc(-c2nc3nc4ccccc4nc3n2Cc2ccco2)c1`, the max response was 31.5% (active).

As for `COc1ccc(NC(=O)CCC(=O)Nc2nnc(C3CCCCC3)s2)cc1`, the max response was -3.75%.

As to `CC(=O)c1cc(-c2ccccc2)n(CC(=O)NC2CCCCC2)c1C`, the max response was -3.63%.

As to `Cc1nc2ccc(C(=O)N3CCSCC3)cc2s1`, the max response is 11.3% (active).

As for `O=C(NCCCn1ccnc1)c1ccccc1F`, the max response is 1.63%.

Take `COc1ccc2c(C)cc3nnnn3c2c1`: the max response is -1.91%.

For the molecule `COc1cc(C(C(=O)NC2CCCC2)N(C(=O)c2ccco2)c2ccccc2C(C)=O)cc(OC)c1OC` (configuration not stated), the max response was 3.6%.

Turning to `COc1ccc(CCNC(=O)CCNS(=O)(=O)c2cc(Br)cnc2N)cc1OC`, the max response was 13.2%.

For the molecule `COc1ccc(/C=C2/SC(=O)N(CCCCCC(=O)Nc3ccccc3C(=O)O)C2=S)cc1`, the max response is -7.35%.

Consider `COc1cccc(N(C(=O)c2snc(C(N)=O)c2N)C(C(=O)NCC2CCCO2)c2c[nH]c3ccccc23)c1` (configuration not stated), for which the max response is -2.27%.

Turning to `Cc1cccc(NC(=O)c2nc(S(=O)(=O)Cc3ccccc3)ncc2Cl)c1`, the max response is 29% (active).

With `COc1ccc(NC(=O)C2=CC(c3ccc(OC)c(OC)c3)=NS(=O)(=O)N2C)cc1`, the max response was -6.05%.

With `Cc1nnc(Sc2nc3c(c(=O)[nH]c(=O)n3C)n2Cc2ccccc2)s1`, the max response was -5.79%.

As for `CCOc1ccc(C2c3[nH]c4ccccc4c3CCN2Cc2cccn2-c2ncccn2)cc1` (configuration not stated), the max response was 0.0691%.

As for `COCCn1cnc2c1c(=O)n(Cc1ccc(Br)cc1)c(=O)n2Cc1ccccc1`, the max response is -1.88%.

On to `COc1ccc2oc(C(=O)NCC(Cc3ccccc3)N(C)C)c(C)c2c1` (configuration not stated), for which the max response is 12% (active).

With `COc1ccc(C2CC(c3cccs3)=NN2c2ccccc2)cc1` (configuration not stated), the max response was 41% (active).

Consider `COc1ccc(C(=O)NNC(=O)c2cc(C)[nH]n2)cc1`, for which the max response is 3.07%.

As for `Cc1cccc(CN2CCC(CNC(=O)Nc3ccc(F)c(Cl)c3)CC2)c1`, the max response is 0.642%.

As for `CCOC(=O)C(=CNc1cccc(C)n1)C(=O)OCC`, the max response is 11.4%.

For the molecule `Cc1ccc(-c2nc(C)sc2CC(=O)O)cc1`, the max response was -1.04%.

As to `CC(=O)c1cccc(NC(=O)C2CCCN(S(=O)(=O)c3cccc4nonc34)C2)c1` (configuration not stated), the max response is -1.65%.

With `Cc1ccccc1N1CC(C(=O)Nc2nnc(SCCC3OCCO3)s2)CC1=O` (configuration not stated), the max response is 0.819%.

Regarding `O=C(CN1CCN(c2ccccc2F)CC1)c1ccc2c(c1)OCO2`, the max response was 16.8% (active).

For `C=C(C)C(=O)Nc1cccc(C2=NOC3(C2)C[C@H](C(N)=O)N(C(=O)C(c2ccccc2)c2ccccc2)C3)c1` (some centres not stated), the max response was -6.93%.

Turning to `COc1ccc(Br)cc1CN(C)CC(=O)Nc1cc(Cl)cc(Cl)c1`, the max response is -1.13%.

Turning to `COc1ccc(N(Cc2ccccc2)S(=O)(=O)c2cccc(C(=O)O)c2)cc1`, the max response is -3.66%.

In the case of `COc1ccc(C(=O)NCCn2nc(C)cc2C)cc1OC1CCN(C(C)=O)CC1`, the max response is 1.36%.

Turning to `COc1ccc(CNC(=O)CN(Cc2ccc(Cl)cc2)S(C)(=O)=O)cc1`, the max response was -2.61%.

In the case of `COc1ccccc1NC(=O)C1CCCN(c2cc(C)nc3ncnn23)C1` (configuration not stated), the max response is -3.74%.

Turning to `Cc1cccc(C(=O)Nc2nnc(Cc3c[nH]c4ccccc34)s2)c1`, the max response was 3.09%.

Consider `CN1CCN(c2cc3c(cc2F)c(=O)c(C(=O)O)cn3CCF)CC1`, for which the max response was -3.38%.

In the case of `O=C(NC(Nc1nc2ccc([N+](=O)[O-])cc2s1)(C(F)(F)F)C(F)(F)F)c1ccccc1`, the max response is 0.792%.

`COc1ccc(NC(=O)c2ccco2)cc1NC(=O)c1ccc(C#N)cc1F`: the max response is 1.08%.

Regarding `CC(C)Cn1c(N)c(C(=O)COC(=O)CN2C(=O)C3CC=CCC3C2=O)c(=O)n(C)c1=O` (configuration not stated), the max response was 1.25%.

`COc1cccc(CN(C)C(=O)CC23CC4CC(CC(C4)C2)C3)c1OC`: the max response was -3.61%.

As for `CCN(c1ccc2c(c1)OCO2)S(=O)(=O)c1cc(Br)cc2c1N(C(=O)C1CC1)CC2`, the max response is 10.1%.

On to `N/C(=N\OC(=O)Cc1ccc([N+](=O)[O-])cc1)c1ccccn1`, for which the max response was 61.5% (active).

As to `COc1cccc(C(=O)OCc2cc(=O)oc3c(C)c(C)ccc23)c1OC`, the max response was -3.37%.

Turning to `COc1ccc(N(CC(=O)Nc2cc(OC)ccc2OC)S(=O)(=O)c2c(C)noc2C)cc1`, the max response is -6.58%.
